# Laboratory results: PubChem BioAssay AID504651 (National Center for Advancing Translational Sciences (NCATS), 2011)
# About 130 (0.036%) of roughly 360,000 compounds were called active. This excerpt belongs to a sample that is enriched for actives. Unmarked numbers belong to inactive results. Cut-off read from the data, not from the text of the source: active = potentiation above about 30%; inactive = the rest.
# Target: D(1A) dopamine receptor (Homo sapiens) (UniProt P21728)
# Assay: Potentiators of Human D1 Dopamine Receptor: qHTS; note: 0% is about no effect
# Conditions: HEK293 TREx D1 cells, calcium flux, dopamine EC20 potentiation; at 10 µM; stronger effect = higher value
# From the text: Dopamine receptors (DARs) are involved in the etiology and/or therapy of a number of neuropsychiatric and endocrine disorders. For instance, all receptor-based antiparkinsonian drugs work via stimulating the D1 DAR subtype whereas all FDA-approved antipsychotic agents are antagonists of this receptor. […] There are three different types of allosteric modulators that we are seeking, two of which will stimulate or augment receptor signaling, allosteric agonists and potentiators, while the third, allosteric antagonists, will attenuate receptor signaling. The present primary screening assay measures compound potentiation of an EC20 dopamine response by tracking calcium flux in a […], inducible Hek293 Trex D1 cell line.
# NIH Chemical Genomics Center [NCGC]
# NIH Molecular Libraries Probe Centers Network [MLPCN]
# Assay Submitter (PI): David Sibley
# Freshly passaged cells are plated in 1536 well black, clear bottom plates at a density of 4000 cells/well in 3 ul of complete media containing 1x tetracycline inducer. After an overnight incubation at 30 C in 5% CO2, cells are loaded with 2 ul of the no wash Calcium Assay Kit (ABD Bioquest) and incubated at room temperature for 30 to 90 minutes. A 10 cycle (1 second/cycle) baseline measurement is taken and then the FDSS online 1536 pintool delivers 23 nl of compound library (as well as dopamine controls) to the plate. The plate is measured for kinetically at 1 cycle/sec for 180 seconds and is considered to be the agonist portion of the assay (eg, compounds which activate a positive calcium response during this portion are flagged as potential agonists). Following the 180 second read, 1 ul of an EC20 of dopamine is delivered by an onboard pipette head. Measurements are taken kinetically for an additional 180 seconds.
# Chain of D(1A) dopamine receptor (Homo sapiens) (P21728 whole entry, looked up): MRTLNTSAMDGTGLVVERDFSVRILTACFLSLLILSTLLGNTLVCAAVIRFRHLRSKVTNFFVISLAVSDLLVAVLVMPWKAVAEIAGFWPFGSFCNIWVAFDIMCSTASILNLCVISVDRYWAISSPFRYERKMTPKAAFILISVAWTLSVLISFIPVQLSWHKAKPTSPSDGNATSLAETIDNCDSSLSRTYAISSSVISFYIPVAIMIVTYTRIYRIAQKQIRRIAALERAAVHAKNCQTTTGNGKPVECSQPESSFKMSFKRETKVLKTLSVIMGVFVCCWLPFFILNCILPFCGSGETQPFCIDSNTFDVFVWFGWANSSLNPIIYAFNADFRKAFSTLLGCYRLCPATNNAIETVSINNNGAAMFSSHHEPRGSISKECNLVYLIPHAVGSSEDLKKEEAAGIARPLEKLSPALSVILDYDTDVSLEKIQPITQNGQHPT
row,Structure (SMILES),potentiation
1,Cc1cccc(-n2c(O)c(C=NC34CN5CN(CN(C5)C3)C4)c(=O)[nH]c2=O)c1,-1.15%
2,COP(=O)(NS(=O)(=O)c1ccccc1)OC,-2.85%
3,Clc1cccc(Cl)c1Cl,-1.55%
4,O=C1C2(Cl)C3(Cl)C4(Cl)C(Cl)(Cl)C5(Cl)C3(Cl)C1(Cl)C5(Cl)C24Cl (stereo not given),54.8% (active)
5,CNC(=O)O/N=C(\N)Cc1csc2ccccc12,-9.15%
